We go through twelve molecules from PubChem BioAssay (Tox21).

Test [1] in a line: qHTS RealTime-Glo MT Cell Viability Assay in HEK293 cells - 16 hour (AID 1224872). Note: nearly all actives have a fitted effect of over 50% in size. Note: potency is the fitted concentration of half-maximal effect. Put shortly: (§1)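 Cells + reagent dispensed (600 cells/well, HEK293) → 5 h at 37 C/5% CO2 → 23 nL compound in DMSO pinned → 40 h at 37 C → luminescence read at 0, 8, 16, 24, 32, 40 h.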
In general terms: qHTS replaces the single test concentration by a dilution series.

Test [2] is described as follows: qHTS RealTime-Glo MT Cell Viability Assay in HepG2 cells - 8 hour (AID 1224873). Note: nearly all actives have a fitted effect of over 55% in size. Note: potency is the fitted concentration of half-maximal effect. Put shortly:
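Real-time viability: cells seeded at 600 per well together with NanoLuc and cell-permeant prosubstrate, compounds added after 5 h incubation. Luminescence tracked at 0, 8, 16, 24, 32 and 40 h of exposure.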

A short description of test [3]: qHTS RealTime-Glo MT Cell Viability Assay in HEK293 cells - 40 hour (AID 1224874). Note: nearly all actives have a fitted effect of over 50% in size. Note: potency is the fitted concentration of half-maximal effect. As to conditions: RealTime-Glo luminescence; max response: stronger effect = lower value. Put shortly:
(§2)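 Nonlytic bioluminescent viability monitoring. HEK293 at 600 cells/well with reagent; 5 h settle; compound transfer by pintool; plates held at 37 C and read at set time points.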

Test [4] in a line: A CellTox Green Cytotoxicity Assay to monitor cytotoxicity in HEK293 cells - 24 hour (AID 1224875). Note: nearly all actives have a fitted effect of over 45% in size. Note: potency is the fitted concentration of half-maximal effect. Put shortly: (§3)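 Cytotoxicity was tracked continuously in HEK293 cells by a DNA-binding dye excluded from viable cells. Compounds were transferred in DMSO 5 h after seeding; fluorescence was recorded at intervals up to 40 h.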
A short description of test [5]: A CellTox Green Cytotoxicity Assay to monitor cytotoxicity in HepG2 cells - 16 hour (AID 1224876). Note: nearly all actives have a fitted effect of over 45% in size. Note: potency is the fitted concentration of half-maximal effect. The method, boiled down: (§4)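 Real-time, homogeneous cytotoxicity readout: dead-cell DNA staining by CellTox Green in HepG2 monolayers, fluorescence measured at timed intervals up to 40 h of continuous compound exposure.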
A short description of test [6]: qHTS RealTime-Glo MT Cell Viability Assay in HepG2 cells - 32 hour (AID 1224877). Note: nearly all actives have a fitted effect of over 55% in size. Note: potency is the fitted concentration of half-maximal effect. The method, boiled down: (§5)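 Real-time, nonlytic viability: 600 HepG2 cells/well mixed with NanoLuc enzyme plus prosubstrate; 5 h settle, compound (DMSO) added by pintool; luminescence monitored over 40 h at 37 C.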
Test [7] is described as follows: A CellTox Green Cytotoxicity Assay to monitor cytotoxicity in HepG2 cells - 24 hour (AID 1224878). Note: nearly all actives have a fitted effect of over 45% in size. Note: potency is the fitted concentration of half-maximal effect. The method, boiled down:
as §4

A short description of test [8]: A CellTox Green Cytotoxicity Assay to monitor cytotoxicity in HepG2 cells - 40 hour (AID 1224879). Note: nearly all actives have a fitted effect of over 40% in size. Note: potency is the fitted concentration of half-maximal effect. The method, boiled down:
as §4

Test [9] is described as follows: qHTS RealTime-Glo MT Cell Viability Assay in HEK293 cells - 0 hour (AID 1224880). Note: nearly all actives have a fitted effect of over 45% in size. Note: potency is the fitted concentration of half-maximal effect. The method, boiled down: as §2
The nature of test [10]: A CellTox Green Cytotoxicity Assay to monitor cytotoxicity in HEK293 cells - 32 hour (AID 1224881). Note: nearly all actives have a fitted effect of over 40% in size. Note: potency is the fitted concentration of half-maximal effect. The method, boiled down:
as §3

Test [11] in a line: A CellTox Green Cytotoxicity Assay to monitor cytotoxicity in HepG2 cells - 0 hour (AID 1224882). Note: nearly all actives have a fitted effect of over 35% in size. Note: potency is the fitted concentration of half-maximal effect. The method, boiled down:
as §4

Test [12] in a line: A CellTox Green Cytotoxicity Assay to monitor cytotoxicity in HepG2 cells - 32 hour (AID 1224883). Note: nearly all actives have a fitted effect of over 50% in size. Note: potency is the fitted concentration of half-maximal effect. The method, boiled down: as §4
Test [13] in a line: A CellTox Green Cytotoxicity Assay to monitor cytotoxicity in HEK293 cells - 8 hour (AID 1224884). Note: nearly all actives have a fitted effect of over 35% in size. Note: potency is the fitted concentration of half-maximal effect. The method, boiled down: as §3
A short description of test [14]: qHTS RealTime-Glo MT Cell Viability Assay in HepG2 cells - 16 hour (AID 1224885). Note: nearly all actives have a fitted effect of over 50% in size. Note: potency is the fitted concentration of half-maximal effect. Put shortly:
as §5

The nature of test [15]: qHTS RealTime-Glo MT Cell Viability Assay in HEK293 cells - 24 hour (AID 1224886). Note: nearly all actives have a fitted effect of over 50% in size. Note: potency is the fitted concentration of half-maximal effect. Put shortly: as §1
Test [16] is described as follows: qHTS RealTime-Glo MT Cell Viability Assay in HEK293 cells - 8 hour (AID 1224887). The method, boiled down:
as §2

Test [17] is described as follows: A CellTox Green Cytotoxicity Assay to monitor cytotoxicity in HEK293 cells - 16 hour (AID 1224888). Note: nearly all actives have a fitted effect of over 35% in size. Note: potency is the fitted concentration of half-maximal effect. Put shortly: as §3
Test [18] can be described thus: qHTS RealTime-Glo MT Cell Viability Assay in HepG2 cells - 0 hour (AID 1224889). Note: nearly all actives have a fitted effect of over 50% in size. Note: potency is the fitted concentration of half-maximal effect. The method, boiled down:
as §5

Test [19] in a line: A CellTox Green Cytotoxicity Assay to monitor cytotoxicity in HepG2 cells - 8 hour (AID 1224890). Note: nearly all actives have a fitted effect of over 45% in size. Note: potency is the fitted concentration of half-maximal effect. The method, boiled down:
as §4

The nature of test [20]: qHTS assay to identify small molecule antagonists of the estrogen receptor alpha (ER-alpha) signaling pathway using the BG1 cell line in the presence of 0.1 nM 17-beta-estradiol - cell viability counter screen (AID 1259241). Note: nearly all actives have a fitted effect of over 40% in size. Put shortly: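 The cell line endogenously expresses full-length ER-alpha and carries four EREs driving luciferase. Cells are cultured 5 days hormone-free, treated 22 hr with compounds and 0.1 nM estradiol, then viability is read by fluorescence.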

Where “and” joins values, the source holds several entries; their conditions need not be identical. Identical values can stand only once. Records with an inconclusive call do not appear. A structure can be active in one record and inactive in another. Calls of active or inactive are those of the source. Calls come from the whole dose curve; as a rule, active = well fitted curve in the direction sought with a large enough effect in the repeat runs; inconclusive = weak or mixed curves; inactive = no such curve, though single readings can be large; an effect the other way counts as inactive or inconclusive.
% is set by controls: 0 for no effect and ±100 for the full control effect.

As for `CSc1cnc(C)cn1`, the Potency result in test [1], in test [2], in test [6], in [9], in test [14] and in [15] was “inactive” throughout. Besides, the Potency entry in [16] and in [18] was “inactive” throughout. Besides, the max response in test [3] is 7.94% (inactive). Besides, the Potency was 89.4 µM (active) in test [4]; 89.4 µM (active) in test [5]; 63.3 µM (active) in test [7]; 63.3 µM (active) in [8]; 89.4 µM (active) in test [10]; 56.4 µM (active) in test [11]. The Potency was 63.3 µM (active) in test [12], 63.3 µM (active) in test [13], 89.4 µM (active) in test [17] and 56.4 µM (active) in [19].
As for `CCCC/C=C/CCCCO`, the Potency result in test [1], in test [2], in test [4], in [5], in test [6] and in test [7] was “inactive” in each case. Also, the Potency result in [8], in test [9], in [10], in test [11], in [13] and in test [14] was “inactive” throughout. Also, the Potency result in [15], in test [16], in test [17], in test [18], in test [19] and in test [20] was “inactive” in each case. Also, the max response in test [3] was 5.87% (inactive).
Consider `CC(C)(C)C(=O)OCOC(=O)[C@@H]1N2C(=O)[C@@H](NC(=O)[C@H](N)c3ccccc3)[C@H]2SC1(C)C`, for which the Potency result in [1], in test [2], in test [4], in [5], in test [6] and in test [7] was “inactive” in each case. For the same molecule, the Potency entry in test [8], in test [9], in test [10], in test [11], in [12] and in [13] was “inactive” throughout. In addition, the Potency entry in test [14], in test [15], in [16], in test [17] and in [19] was “inactive” each time. In addition, the max response in test [3] was 5.37% (inactive).
Turning to `CN(C)[C@@H]1C(=O)C(C(N)=O)=C(O)[C@@]2(O)C(=O)C3=C(O)c4c(O)cccc4C[C@H]3C[C@@H]12`, the Potency entry in test [1], in test [2], in [4], in [5], in test [6] and in test [7] was “inactive” each time. The Potency entry in test [8], in test [9], in test [10], in [11], in [12] and in test [13] was “inactive” each time. The Potency result in [14], in test [15], in [16], in [17], in [18] and in test [19] was “inactive” each time. In addition, in [20], the Potency result was “inactive”. Further, in test [3], the max response is 1.21% (inactive).
Consider `CCCCc1oc2ccc(NS(C)(=O)=O)cc2c1C(=O)c1ccc(OCCCN(CCCC)CCCC)cc1`, for which the Potency in [1] was 10.7 µM (active); in [2], 21.3 µM (active); in test [3], 8.49 µM (active); in test [4] it was 19 µM (active); in test [5], 21.3 µM (active); in test [6], 9.52 µM (active). Besides, the Potency is 19 µM (active) in test [7]; 9.52 µM (active) in test [8]; 21.3 µM (active) in test [10]; 19 µM (active) in test [12]; 23.9 µM (active) in test [13]; 19 µM (active) in test [14]. The Potency is 10.7 µM (active) in [15], 23.9 µM (active) in test [17] and 23.9 µM (active) in test [19]. For the same molecule, the Potency entry in test [9] and in [11] was “inactive” each time.
On to `Cc1cccc(N(C)C(=S)Oc2ccc3c(c2)C2CCC3C2)c1` (stereo not drawn), for which the Potency entry in test [1], in test [2], in test [4], in [5], in test [6] and in [7] was “inactive” each time. For the same molecule, the Potency result in test [8], in test [9], in [10], in [11], in [12] and in [13] was “inactive” throughout. In addition, the Potency entry in test [14], in [15], in test [16], in test [17], in [18] and in test [19] was “inactive” throughout. In addition, in test [20], the Potency result was “inactive”. Besides, the max response in [3] was -13.2% (inactive).
With `C[C@]12CCC(=O)C=C1CC[C@@H]1[C@@H]2[C@@H](O)C[C@@]2(C)[C@H]1CC[C@]2(O)C(=O)COC(=O)CCC(=O)O`, the Potency result in test [1], in test [2], in test [4], in [5], in test [6] and in [7] was “inactive” throughout. Also, the Potency entry in test [8], in [10], in test [11], in test [12], in [13] and in test [14] was “inactive” each time. Besides, the Potency entry in [15], in test [16], in test [17] and in test [20] was “inactive” each time. Besides, in [3], the max response was -8.8% (inactive). Besides, the Potency in [9] was 10.7 µM (active); in test [18], 3.38 µM (active).
In the case of `COc1cc(/C=C/C(=O)O[C@H]2CC[C@]34C[C@]35CC[C@]3(C)[C@@H]([C@H](C)CCC=C(C)C)CC[C@@]3(C)[C@@H]5CC[C@H]4C2(C)C)ccc1O`, the Potency entry in test [1], in test [2], in [4], in [5], in [6] and in test [7] was “inactive” in each case. For the same molecule, the Potency result in test [8], in test [9], in [10], in test [11], in test [12] and in test [14] was “inactive” each time. Further, the Potency entry in test [15], in test [16], in test [17], in [19] and in test [20] was “inactive” in each case. For the same molecule, the max response in test [3] is 1.32% (inactive).
For the molecule `Clc1ccc2nsnc2c1NC1=NCCN1`, the Potency entry in test [1], in test [2], in test [4], in test [5], in [6] and in [7] was “inactive” throughout. In addition, the Potency result in test [8], in test [9], in test [10], in test [11], in [12] and in test [13] was “inactive” throughout. Also, the Potency entry in [14], in test [15], in test [17], in [18], in test [19] and in [20] was “inactive” in each case. Besides, the max response in [3] was 0.404% (inactive).
For `COC(=O)C1=C(C)NC(C)=C(C(=O)OCC(C)C)C1c1ccccc1[N+](=O)[O-]` (stereo not drawn), the Potency was 38.9 µM (active) in [1]; 43.6 µM (active) in [2]; 19.5 µM (active) and 23.9 µM (active) in test [3]; 49 µM (active) in [6]; 21.3 µM (active) in [9]; 49 µM (active) and inactive in [10]. Moreover, the Potency in test [14] was 43.6 µM (active); in test [15], 24.5 µM (active); in test [18] it was 21.9 µM (active). Further, the Potency result in test [4], in [5], in test [7], in [8], in test [11] and in [12] was “inactive” each time. Further, the Potency result in [13], in test [17] and in [19] was “inactive” in each case.
As for `CCC(C)(C)C1CCCCC1OC(C)=O` (stereo not drawn), the Potency entry in test [1], in test [2], in [4], in test [5], in [6] and in [7] was “inactive” throughout. Further, the Potency result in test [8], in test [9], in test [10], in test [11], in test [12] and in test [13] was “inactive” throughout. The Potency entry in test [14], in [15], in test [16], in test [17], in test [19] and in test [20] was “inactive” in each case. Further, in [3], the max response is 6.6% (inactive).
Regarding `[Cl][Au]([Cl])[Cl]`, the Potency was 4.9 µM (active) in [1]; 49 µM (active) in [2]; 3.09 µM (active) in test [3]; 21.9 µM (active) in test [4]; 21.9 µM (active) in test [5]; 9.77 µM (active) in test [6]. The Potency in [7] is 13.8 µM (active); in test [8], 7.76 µM (active); in [10], 19.5 µM (active); in test [12], 11 µM (active); in test [14] it was 15.5 µM (active); in test [15] it was 3.89 µM (active). For the same molecule, the Potency in [17] was 49 µM (active). The Potency result in test [9], in test [11], in test [13] and in test [18] was “inactive” in each case.
